Records with an inconclusive call do not appear. Activity calls are given as the source filed them. The calls were made as follows: active = hit-call score of the fitted dose curve at least 0.9, where 1 is the maximum; inconclusive = response in the unintended direction; inactive = score below 0.9.

This test can be described thus: Tanguay_ZF_120hpf_AXIS_legacy: (Legacy) Oregon State University Tanguay Lab 120 Hour Post-fertilization zebrafish Assay for Body Axis Malformation (AID 2283635).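 As to AC50: potency for an increased fraction of larvae scored with body axis malformation.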 As for the experimental part:
Tanguay_ZF_120hpf_legacy is a whole embryo, multiplexed endpoint assay using zebrafish larvae exposed for 120 hours post fertilization on a 96-well plate.Tanguay_ZF_120hpf_AXIS_legacy is one of one assay component(s) measured or calculated from the Tanguay_ZF_120hpf_legacy assay. It is designed to make measurements of zebrafish development as detected with brightfield microscopy of developing zebrafish embryos.Data from the assay component Tanguay_ZF_120hpf_AXIS_legacy was analyzed into 1 assay endpoints. This assay endpoint, Tanguay_ZF_120hpf_AXIS_legacy, was analyzed in the positive analysis fitting direction relative to DMSO as the negative control and baseline of activity. Using a type of morphology reporter, gain-of-signal activity can be used to understand changes in developmentals as they relate to the whole embryo. To generalize the intended target to other relatable targets, this assay endpoint is annotated to the zebrafish development intended target family, where the subfamily is body axis morphogenesis.
Zebrafish husbandry: Tropical 5D wild-type adult zebrafish were housed in at an approximate density of 1000 per 100 gallon tank at the Sinnhuber Aquatic Research Laboratory, Oregon State University, Corvallis, OR. Each tank was kept at standard laboratory conditions of 28C on a 14-h light/10-h dark photoperiod in fish water consisting of reverse osmosis water supplemented with a commercially available salt (Instant Ocean). Spawning funnels were placed into the tanks the night prior, and embryos were collected and staged. To increase bioavailability, the chorion was enzymatically removed using pronase (63.6mg/ml, >/= 3.5U/mg, Sigma-Aldrich: P5147) at 4 hours post fertilization (hpf) using a custom automated dechorionator.Chemical exposures: Six hpf dechorionated embryos were placed 1 embryo per well in a 96-well plate prefilled with 90 ul of EM using automated embryo placement systems (AEPS). Ten microliters of each row of dilution plate 2 was added to 2 exposure plates. The final DMSO concentration used was 0.64% (vol/vol). Thirty-two embryos were also exposed to 5uM trimethyltin chloride (positive control). Plates were sealed to prevent evaporation and foil covered to reduce light exposure and kept in a 28C incubator. Embryos were statically exposed until 120 hpf. At 24 hpf, embryos were assessed for photomotor response using a custom photomotor response analysis tool (PRAT) and for developmental toxicity endpoints (MO24: mortality at 24 hpf, DP: developmental progression, SM: spontaneous movement, and NC: notochord distortion). At 120 hpf, locomotor activity was measured using Viewpoint Zebralab and assessed for 18 endpoints. Zebrafish acquisition and analysis program (ZAAP), a custom program designed to inventory, acquire, and manage zebrafish data, was used to collect developmental endpoints as either present or absent (i.e., binary responses were recorded). If mortality occurred for an embryo (at either 24 or 120 hpf), the non-mortality endpoints were not measured.
On to `NS(=O)(=O)c1cc2c(cc1Cl)NCNS2(=O)=O`, for which the compound was classed as inactive.

In the case of `COCCOC[C@H](CC1(C(=O)NC2CCC(C(=O)O)CC2)CCCC1)C(=O)Oc1ccc2c(c1)CCC2` (stereo not given in full), the call was inactive.

`CNCc1cc(F)ccc1Oc1ccc(Cl)c(Cl)c1`: the compound was classed as inactive.

For `CN1CCCC1=O`, the compound was called inactive.

Take `CCCCCCCCCCCCCO`: the outcome was inactive.

On to `C[Si]1(C)O[Si](C)(C)O[Si](C)(C)O[Si](C)(C)O1`, for which the compound was classed as inactive.

Consider `CC(=O)C(C)=CC1C(C)=CCCC1(C)C` (stereo not given), for which the compound was classed as inactive.

For the compound `C1CCC(SSC2CCCCC2)CC1`, the result was inactive.

With `NCCO`, the call was inactive.

With `C=CCc1ccc(O)c(OC)c1`, the call was inactive.

On to `Cc1ccc2ncccc2c1`, for which the compound was called inactive.

As for `COc1ccc2c(c1)c(CC(=O)O)c(C)n2C(=O)c1ccc(Cl)cc1`, the call was inactive.

Turning to `Cc1ccc(Cl)cc1`, the result was inactive.

As to `CC(=O)OCCOCCOCCOC(C)=O`, the compound was classed as inactive.

Turning to `CCOc1ccc2c(c1)C(C)=CC(C)(C)N2`, the compound was classed as inactive.

For `CCCCCCCCCCCCCCCCCC(=O)O`, the compound was called inactive.

`COC(=O)c1ccc(O)cc1`: the compound was called inactive.

For the compound `O=C(N[C@@H](Cc1ccccc1)[C@@H](O)C(=O)N1C[C@@H](O)[C@@H](O)C1)c1cc2cc(Cl)ccc2[nH]1`, the call was inactive.

With `CCOC(=O)CCC(=O)OCC`, the compound was called inactive.

Take `CC1(C)CC(N=C=O)CC(C)(CN=C=O)C1` (stereo not given): the result was inactive.

For the compound `CC(CO)OC(C)CO` (stereo not given) (tested in a mixture with another compound), the call was inactive.

Take `Cc1ccc(N(C)C)cc1`: the result was inactive.

As for `CCc1c(C(=O)NN2CCCCC2)nn(-c2ccc(Cl)cc2Cl)c1-c1ccc(Br)cc1`, the compound was classed as inactive.

Turning to `Cc1c(C(=O)O)c(O)cc2c1C(=O)c1c(O)c([C@@H]3O[C@H](CO)[C@@H](O)[C@H](O)[C@H]3O)c(O)c(O)c1C2=O`, the call was inactive.

Turning to `COc1cc(C=O)ccc1O`, the AC50 was 49.2 µM (active).

Regarding `O=C(OCCCCCOC(=O)c1ccccc1)c1ccccc1`, the compound was called inactive.

Regarding `CCCCCC(=O)O`, the call was inactive.

On to `Cc1nc(-c2ccc3c(c2)CCN(CCC2CCC(NC(=O)/C=C/c4ccc(F)cc4)CC2)CC3)no1` (stereo not given), for which the compound was classed as inactive.

Take `O=[N+]([O-])C(CO)(CO)CO`: the result was inactive.

Consider `OC[C@@H](O)[C@@H](O)[C@H](O)[C@H](O)CO`, for which the call was inactive.

Turning to `CN1CCN(Cc2cc(-c3ccc4[nH]c(=O)oc4c3)co2)[C@@H](c2ccc(F)cc2)C1`, the result was inactive.

Consider `CC(C)c1ccc(C(=O)N=C(N)N)cc1S(C)(=O)=O`, for which the compound was called inactive.

In the case of `COc1cc(S(=O)(=O)O)c(C)cc1N=Nc1c(O)ccc2cc(S(=O)(=O)O)ccc12`, the result was inactive.

Regarding `CCCCCCOCCO`, the call was inactive.

`Cc1ccc(C)c(C)c1`: the compound was called inactive.

Consider `CCNc1cccc(C)c1`, for which the call was inactive.

On to `Cc1cccc([N+](=O)[O-])c1C`, for which the result was inactive.

As to `CCCCN(CCCC)CCCC`, the compound was classed as inactive.

With `COc1cc(-c2nc(NC(=O)c3cc4cc(C)cc(C)c4n3CC(=O)O)sc2CCC2CCCCC2)c(OC)cc1Cl`, the call was inactive.

Regarding `CNC(=O)[C@H]1O[C@@H](n2cnc3c(NCc4cc(Cl)ccc4OCc4cc(C)no4)ncnc32)[C@H](O)[C@@H]1N`, the outcome was inactive.

By AC50 is commonly meant the concentration giving half of the maximal activity seen.
